Source: PubChem BioAssay (NCI)
This is part of a sample that, as a whole, favours compounds with a hit. Of some 83,000 tested, about 20% had one in any assay.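 Interpretation: 100, growth as untreated; towards 0, rising growth inhibition; 0, no net growth; 0 to -100, cell death. Compounds scoring below 10 were considered active.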 Values without a mark were called inactive. Calls of active or inactive are those of the source.

Key:
Experiment in all cases: NCI-60 one-dose screen, 48 h (100 = growth as untreated, 0 = no growth, -100 = all killed)
NCI-H460 lung = details: 10 µM unless noted
786-0 renal = details: 10 µM unless noted
COLO 205 colon = details: 10 µM
MALME-3M melanoma = details: 10 µM unless noted
RXF 393 renal = details: 10 µM unless noted
SF-295 CNS = details: 10 µM unless noted
SF-539 CNS = details: 10 µM unless noted
UACC-257 melanoma = details: 10 µM unless noted
HT29 colon = details: 10 µM unless noted
SK-MEL-5 melanoma = details: 10 µM unless noted
SK-MEL-2 melanoma = details: 10 µM unless noted
UO-31 renal = details: 10 µM unless noted
TK-10 renal = details: 10 µM unless noted
ACHN renal = details: 10 µM unless noted
A498 renal = details: 10 µM unless noted
HL-60(TB) leukemia = details: 10 µM unless noted
MOLT-4 leukemia = details: 10 µM
T-47D breast = details: 10 µM unless noted
SW-620 colon = details: 10 µM unless noted
HCC-2998 colon = details: 10 µM unless noted

Row | Compound | growth (NCI-H460 lung) [%] | growth (786-0 renal) [%] | growth (COLO 205 colon) | growth (MALME-3M melanoma) [%] | growth (RXF 393 renal) [%] | growth (SF-295 CNS) [%] | growth (SF-539 CNS) | growth (UACC-257 melanoma) [%] | growth (HT29 colon) | growth (SK-MEL-5 melanoma) [%] | growth (SK-MEL-2 melanoma) [%] | growth (UO-31 renal) [%] | growth (TK-10 renal) [%] | growth (ACHN renal) [%] | growth (A498 renal) | growth (HL-60(TB) leukemia) | growth (MOLT-4 leukemia) [%] | growth (T-47D breast) [%] | growth (SW-620 colon) [%] | growth (HCC-2998 colon) [%]
1 | [N-]=[N+]=NC(C(=O)O)c1ccccc1 (centres undefined) | 115 | 103 | 104% | 106 | 140 | 102 | 93.9% | 98.3 | 99.1% | 116 | 99.5 | 88.9 | 106 | 100 | 101% | 89.4% | 87.4 | 103 | 107 | 96.9
2 | CC12CCC(=O)C=C1C(O)CC1C2CCC2(C)C(O)CCC12 (centres undefined) | 102 | 115 | 112% | 95.9 | 113 | 105 | 98.7% | 95 | 108% | 98.6 | 105 | 87.1 | 104 | 117 | 89.6% | 101% | 96.5 | 112 | 109 | 101
3 | Cc1ccc2oc(=O)c3c(c2c1)OC(N)=C(C#N)C3c1ccco1 (centres undefined) | 105 | 102 |  | 99 |  | 98 | 101% | 96.6 | 108% | 101 | 112 | 77.7 | 108 | 101 | 105% | 113% | 107 |  | 101 | 109
4 | Oc1ccc2c3c1O[C@H]1c4[nH]c5ccccc5c4C[C@@]4(O)C(C2)N(CC2CC2)CC[C@]314 | 107 | 95.2 | 96.9% | 122 |  | 98.3 | 103% | 97.4 | 83.9% | 96.4 | 90.1 | 69.9 | 95 | 89.7 | 100% | 98.6% | 74.4 | 84.8 | 99.9 | 90
5 | C[C@]12CC[C@@H]3C4=C(CC[C@H]3[C@@H]1CC[C@@H]2O)CC(=O)CC4 | 105 | 106 | 117% | 116 | 100 | 102 | 103% | 92.8 | 105% | 59 | 127 | 92 | 113 | 104 | 90.6% | 99.5% | 89 | 95.4 | 102 | 104
6 | FC(F)=C(F)c1ccccc1 | 109 | 101 | 104% | 101 | 112 | 96.5 | 103% | 116 | 104% | 105 | 98.5 | 83.7 | 89.7 | 110 | 100% | 90.8% | 92.6 | 80.5 | 109 | 114
7 | O=C(NCc1ccc([N+](=O)[O-])cc1)Nc1ccc(S(=O)(=O)F)cc1 | 95.8 | 80.1 | 107% | 78.7 | 59.9 |  | 88.3% | 83 | 91.9% | 79.9 | 105 | 61.2 | 78.1 | 90.1 | 55.9% | 85.1% | 87.3 | 57 | 91.8 | 99.2
8 | COc1ccc(/C=C(/C(=O)N2CCCC2)c2cc(OC)c(OC)c(OC)c2)cc1N | 13.5 | 24.5 | 5.31% (active) |  | 11.2 | 17.5 | 3.13% (active) | 53.8 | 9.12% (active) | 20 | 42.6 | 51.7 | 75.3 | 45.2 | -0.924% (active) | -11.9% (active) | 34.4 | 37.8 | 25.6 | 68.5
